# Assay results: the supplement of paper PMC12282887
# ± gives the standard deviation of the averaged measurements.
# Experiments:
# Test in all cases: promoter activity interaction Z-score (Lux/OD deviation from empty-vector control); higher = stronger promoter induction by the compound
# [1] = tested on: E. coli BW25113 acrABp lux reporter
# Summary of the method: (§1)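 E. coli BW25113 luxCDABE reporter strains grew at 37°C in 40 µl LB Lennox in 384-well plates, with OD600 and luminescence read every 30 min for 12 h. After integration over 0–8 h for wild type or 1–9 h for deletion strains, wells under 10% of the median growth value were removed. Each score is the Z-transformed residual of growth-normalised luminescence fitted against a control.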
# [2] = tested on: E. coli BW25113 marRABp lux reporter
# Summary of the method: as §1
# [3] = tested on: E. coli BW25113 micFp lux reporter
# Summary of the method: as §1
# [4] = tested on: E. coli BW25113 ompFp lux reporter
# Summary of the method: as §1
# [5] = tested on: E. coli BW25113 robp lux reporter
# Summary of the method: as §1
# [6] = tested on: E. coli BW25113 soxSp lux reporter
# Summary of the method: as §1
# [7] = tested on: E. coli BW25113 tolCp lux reporter
# Summary of the method: as §1
# [8] = 24.6 µg/ml, genetic background: wild type
# [9] = 24.6 µg/ml, genetic background: ΔmarA
# [10] = 24.6 µg/ml, genetic background: Δrob
# [11] = 24.6 µg/ml, genetic background: ΔsoxS
# [12] = 49.3 µg/ml, genetic background: wild type
# [13] = 49.3 µg/ml, genetic background: ΔmarA
# [14] = 49.3 µg/ml, genetic background: Δrob
# [15] = 49.3 µg/ml, genetic background: ΔsoxS
# [16] = 98.6 µg/ml, genetic background: wild type
# [17] = 98.6 µg/ml, genetic background: ΔmarA
# [18] = 98.6 µg/ml, genetic background: Δrob
# [19] = 98.6 µg/ml, genetic background: ΔsoxS
# [20] = 197.1 µg/ml, genetic background: wild type
compound,measurement,setting,value
CC[n+]1c(-c2ccccc2)c2cc(N)ccc2c2ccc(N)cc21 [Ethidiumbromide],promoter activity interaction Z-score,[1]; [8],0.326 ± 0.22
same,promoter activity interaction Z-score,[1]; [9],0.524 ± 0.7
same,promoter activity interaction Z-score,[1]; [10],0.354 ± 0.098
same,promoter activity interaction Z-score,[1]; [11],-0.0764 ± 0.31
same,promoter activity interaction Z-score,[1]; [12],0.808 ± 0.11
same,promoter activity interaction Z-score,[1]; [13],1.18 ± 0.92
same,promoter activity interaction Z-score,[1]; [14],0.756 ± 0.029
same,promoter activity interaction Z-score,[1]; [15],0.5305 ± 0.0051
same,promoter activity interaction Z-score,[1]; [16],1.2 ± 0.53
same,promoter activity interaction Z-score,[1]; [17],0.599 ± 1.3
same,promoter activity interaction Z-score,[1]; [18],0.819 ± 0.29
same,promoter activity interaction Z-score,[1]; [19],0.475 ± 0.05
same,promoter activity interaction Z-score,[2]; [8],0.958 ± 0.21
same,promoter activity interaction Z-score,[2]; [9],0.99 ± 0.055
same,promoter activity interaction Z-score,[2]; [10],0.804 ± 0.17
same,promoter activity interaction Z-score,[2]; [11],0.684 ± 0.19
same,promoter activity interaction Z-score,[2]; [12],1.32 ± 0.076
same,promoter activity interaction Z-score,[2]; [13],1.56 ± 0.57
same,promoter activity interaction Z-score,[2]; [14],1.1 ± 0.13
same,promoter activity interaction Z-score,[2]; [15],1.368 ± 0.0038
same,promoter activity interaction Z-score,[2]; [16],1.6 ± 0.43
same,promoter activity interaction Z-score,[2]; [17],1.57 ± 0.26
same,promoter activity interaction Z-score,[2]; [18],1.07 ± 0.073
same,promoter activity interaction Z-score,[2]; [19],1.15 ± 0.091
same,promoter activity interaction Z-score,[3]; [8],0.89 ± 0.25
same,promoter activity interaction Z-score,[3]; [9],0.0467 ± 0.069
same,promoter activity interaction Z-score,[3]; [10],0.437 ± 0.23
same,promoter activity interaction Z-score,[3]; [11],0.0133 ± 0.038
same,promoter activity interaction Z-score,[3]; [12],1.09 ± 0.86
same,promoter activity interaction Z-score,[3]; [13],0.0126 ± 0.13
same,promoter activity interaction Z-score,[3]; [14],0.436 ± 0.016
same,promoter activity interaction Z-score,[3]; [15],0.338 ± 0.11
same,promoter activity interaction Z-score,[3]; [16],0.763 ± 1.3
same,promoter activity interaction Z-score,[3]; [17],-0.124 ± 0.015
same,promoter activity interaction Z-score,[3]; [18],0.377 ± 0.036
same,promoter activity interaction Z-score,[3]; [19],-0.366 ± 0.13
same,promoter activity interaction Z-score,[3]; [20],1.24
same,promoter activity interaction Z-score,[4]; [8],0.291 ± 0.39
same,promoter activity interaction Z-score,[4]; [9],0.262 ± 0.15
same,promoter activity interaction Z-score,[4]; [10],0.428 ± 0.57
same,promoter activity interaction Z-score,[4]; [11],-0.386 ± 0.08
same,promoter activity interaction Z-score,[4]; [12],0.79 ± 0.52
same,promoter activity interaction Z-score,[4]; [13],0.776 ± 0.33
same,promoter activity interaction Z-score,[4]; [14],0.612 ± 0.19
same,promoter activity interaction Z-score,[4]; [15],0.772 ± 0.8
same,promoter activity interaction Z-score,[4]; [16],0.327 ± 1.1
same,promoter activity interaction Z-score,[4]; [17],0.808 ± 0.52
same,promoter activity interaction Z-score,[4]; [18],-0.58 ± 0.54
same,promoter activity interaction Z-score,[4]; [19],-0.257 ± 0.67
same,promoter activity interaction Z-score,[5]; [8],0.277 ± 0.67
same,promoter activity interaction Z-score,[5]; [9],0.595 ± 0.36
same,promoter activity interaction Z-score,[5]; [10],0.758 ± 0.77
same,promoter activity interaction Z-score,[5]; [11],1.25 ± 1.1
same,promoter activity interaction Z-score,[5]; [12],-0.152 ± 0.42
same,promoter activity interaction Z-score,[5]; [13],1.37 ± 0.033
same,promoter activity interaction Z-score,[5]; [14],-0.413 ± 0.32
same,promoter activity interaction Z-score,[5]; [15],0.804 ± 0.45
same,promoter activity interaction Z-score,[5]; [16],-0.356 ± 0.7
same,promoter activity interaction Z-score,[5]; [17],-0.204 ± 0.19
same,promoter activity interaction Z-score,[5]; [18],-1.46 ± 0.089
same,promoter activity interaction Z-score,[5]; [19],-0.959 ± 1.1
same,promoter activity interaction Z-score,[6]; [8],0.555 ± 0.028
same,promoter activity interaction Z-score,[6]; [9],0.911 ± 0.17
same,promoter activity interaction Z-score,[6]; [10],0.717 ± 0.25
same,promoter activity interaction Z-score,[6]; [11],1.38 ± 0.36
same,promoter activity interaction Z-score,[6]; [12],1.31 ± 0.084
same,promoter activity interaction Z-score,[6]; [13],1.5169 ± 0.00016
same,promoter activity interaction Z-score,[6]; [14],1.38 ± 0.24
same,promoter activity interaction Z-score,[6]; [15],2.47 ± 0.14
same,promoter activity interaction Z-score,[6]; [16],1.8 ± 0.019
same,promoter activity interaction Z-score,[6]; [17],2.07 ± 0.081
same,promoter activity interaction Z-score,[6]; [18],2.14 ± 0.22
same,promoter activity interaction Z-score,[6]; [19],3.77 ± 0.59
same,promoter activity interaction Z-score,[6]; [20],0.127 ± 0.036
same,promoter activity interaction Z-score,[7]; [8],-0.0407 ± 0.73
same,promoter activity interaction Z-score,[7]; [9],0.142 ± 0.75
same,promoter activity interaction Z-score,[7]; [10],-0.711 ± 0.15
same,promoter activity interaction Z-score,[7]; [11],0.75 ± 0.61
same,promoter activity interaction Z-score,[7]; [12],0.059 ± 0.45
same,promoter activity interaction Z-score,[7]; [13],0.836 ± 0.52
same,promoter activity interaction Z-score,[7]; [14],-0.973 ± 1
same,promoter activity interaction Z-score,[7]; [15],0.167 ± 0.58
same,promoter activity interaction Z-score,[7]; [16],0.025 ± 1.1
same,promoter activity interaction Z-score,[7]; [17],-0.192 ± 0.57
same,promoter activity interaction Z-score,[7]; [18],-0.394 ± 0.42
same,promoter activity interaction Z-score,[7]; [19],0.815 ± 0.81
same,promoter activity interaction Z-score,[7]; [20],-0.153 ± 0.69
same,promoter activity interaction Z-score,"[7]; 197.1 µg/ml, genetic background: ΔsoxS",-1.48 ± 0.4
